An excerpt weighted towards active compounds, which were near 0.58% of everything screened.
FadD28 binding – M. tuberculosis FadD28 bisubstrate binding inhibition; FadD28 bisubstrate probe binding, fluorescence polarization; inhibition, % at 12.5 µM; AID 588549; 0.22% of 360,000 active; in the data active means inhibition above about 8.5%, passing the limit was not always enough; inconclusive means no clear call, values can overlap the other calls
Vc quorum ag – quorum light induction in luxS cqsA deficient V. cholerae | V. cholerae BH1578 lux reporter, luminescence, 6 h | activation, % at 18.7 µM | 0.16% of 350,000 active | AID 588436; in the data active means activation mostly above about 9.7%, no sharp cut-off; inconclusive means no clear call, values can overlap the other calls; inactive means mostly below about 3.7%
TcdB GH inh – blocks C. difficile toxin B glycohydrolase activity; TcdB glycohydrolase enzymatic assay, plate reader; AID 652162; inhibition, % at 9.99 µM; 0.24% of 350,000 active; P18177; in the data active means inhibition above about 10%
Y pestis TopoI – blocks Yersinia pestis topoisomerase I activity | AID 504884 | activity, % at 10 µM | Y. pestis Topo-I cleavage product accumulation, plate reader | 0.064% of 360,000 active; in the data active means activity above about 50%, passing the limit was not always enough; inconclusive means no clear call, values can overlap the other calls
BioA inh – inhibitors of Mycobacterium tuberculosis BioA enzyme; 0.096% of 360,000 active; purified M. tuberculosis BioA enzyme, plate reader; inhibition, % at 9.99 µM; AID 602481; in the data active means inhibition above about 40%; inconclusive means no clear call, values can overlap the other calls
Starred values were filed as active, the others as inactive; ! = repeats disagree.

Results for CCCNC(=O)C[C@H]1CC[C@@H]2[C@H](COc3ccc(NC(=O)C4CCCC4)cc3C(=O)N2C)O1 ?
TcdB GH inh: 2; BioA inh: -2

How did COc1ccc(OC)c(/C=C/c2ccnc3ccccc23)c1 do in these assays?
FadD28 binding: -5; Vc quorum ag: inactive; TcdB GH inh: 2; Y pestis TopoI: 36

How did COc1ccc(S(=O)(=O)/N=C2/NC(=O)/C(=C/c3ccco3)S2)cc1 do in these assays?
FadD28 binding: 20*; Vc quorum ag: 0; TcdB GH inh: -1; Y pestis TopoI: 3

Results for O=C(Nc1cccc(Oc2ccc(C(=O)O)c(C(=O)O)c2)c1)c1ccc(-c2ccccc2)cc1 ?
FadD28 binding: 29*; Vc quorum ag: inactive; TcdB GH inh: 0; Y pestis TopoI: 12; BioA inh: 4

What do the screens show for `N#CC1=C(N)C(C#N)(C#N)C(c2cccnc2)C2CC(c3ccccc3)CC=C12` (stereo not given)?
FadD28 binding: -4; Vc quorum ag: 25*; Y pestis TopoI: -2; BioA inh: 16

Results for CC(=O)Nc1ccc(S(=O)(=O)N2CCCC(C(=O)O)C2)cc1 (stereo not given) ?
FadD28 binding: -1; Vc quorum ag: 0; TcdB GH inh: 18*; Y pestis TopoI: 4

What do the screens show for `Cc1cc(N2C(=O)C(O)=C(C(=O)c3cc4ccccc4o3)C2c2cccc(Br)c2)no1` (stereo not given)?
FadD28 binding: -1; Vc quorum ag: -1; TcdB GH inh: 1; Y pestis TopoI: 78*; BioA inh: 0

Results for COc1cc(/C=C2\SC(=Nc3ccc(Cl)c(C(=O)O)c3)NC2=O)c(Br)c(Br)c1O ?
FadD28 binding: 15*; Vc quorum ag: inactive; TcdB GH inh: 0; Y pestis TopoI: -10; BioA inh: -12

What do the screens show for `CN1C(=O)c2cc(NC(=O)C3CC3)ccc2OC[C@H]2O[C@H](CC(=O)NCC3CCCCC3)CC[C@@H]21`?
TcdB GH inh: 0; BioA inh: 1

How did O=C(N[C@H]1CC[C@@H](CCNC(=O)c2cnccn2)O[C@H]1CO)c1ccc2c(c1)OCO2 do in these assays?
TcdB GH inh: 0; BioA inh: 3

How did CCC(=O)N(C)C[C@H]1Oc2ncc(C3=CCCC3)cc2C(=O)N([C@@H](C)CO)C[C@@H]1C do in these assays?
TcdB GH inh: 0; BioA inh: -3

How did Cc1cc(Cl)ccc1OCC(=O)Nc1ccccc1N1CCOCC1 do in these assays?
FadD28 binding: -3; Vc quorum ag: inactive; Y pestis TopoI: 53*; BioA inh: 0

Results for Cn1c(SCC(=O)NCc2cccs2)nnc1-c1ccncc1 ?
FadD28 binding: -3; Vc quorum ag: inactive; Y pestis TopoI: 56*; BioA inh: -1

Results for CCC(=O)N1[C@@H](CO)[C@H](c2ccccc2)C12CN(C(=O)c1ccc(F)cc1)C2 ?
TcdB GH inh: -1

Results for CC(=O)Nc1ccccc1O ?
FadD28 binding: -2; Vc quorum ag: inactive; TcdB GH inh: 20*; Y pestis TopoI: 1; BioA inh: 1

How did N=c1n(Cc2ccccc2)c2ccccc2n1CC(O)c1ccco1 (stereo not given) do in these assays?
FadD28 binding: 13*; Vc quorum ag: inactive; Y pestis TopoI: 1; BioA inh: -11

How did Oc1c(Br)cc(/C=N/n2c(-c3ccccc3)n[nH]c2=S)c(O)c1Br do in these assays?
FadD28 binding: inconclusive; Vc quorum ag: inactive; Y pestis TopoI: -14; BioA inh: 13

Results for O=C(C[C@H]1C=C[C@@H](NC(=O)Cc2cccnc2)[C@@H](CO)O1)Nc1ccc(-c2ccccc2)cc1 ?
TcdB GH inh: 0

What do the screens show for `CN1C(=O)c2cc(NC(=O)C3CC3)ccc2OC[C@H]2O[C@H](CC(=O)O)CC[C@@H]21`?
TcdB GH inh: -1

How did O=C(O)c1ccc(Nc2nc(-c3cc4ccccc4oc3=O)cs2)cc1O do in these assays?
FadD28 binding: 30*; Vc quorum ag: 0; TcdB GH inh: 0; Y pestis TopoI: -16

How did O=C(CNS(=O)(=O)c1ccc([N+](=O)[O-])cc1)N/N=C\c1ccc(O)cc1 do in these assays?
FadD28 binding: 3; Vc quorum ag: -1; TcdB GH inh: 14*; Y pestis TopoI: 3; BioA inh: -1

How did Cc1cc(/C=C2\C(=O)NC(=O)N(Cc3ccccc3)C2=O)c(C)n1-c1ccc(Cl)c(C(=O)O)c1 do in these assays?
FadD28 binding: 16*; Vc quorum ag: inactive; TcdB GH inh: -3; Y pestis TopoI: -6

How did CCCCN(C)c1c(C)nc2ccc(C(=O)NCc3cccs3)cn12 do in these assays?
FadD28 binding: -4; Vc quorum ag: 0; TcdB GH inh: 18*; Y pestis TopoI: 20; BioA inh: 0

What do the screens show for `O=C(O)CN1C(=O)NC2(CCOc3ccccc32)C1=O` (stereo not given)?
FadD28 binding: -2; Vc quorum ag: 0; TcdB GH inh: 3; Y pestis TopoI: 2; BioA inh: 0

Results for CCCC(=O)Nc1ccc2c(c1)C(=O)N(C)[C@@H]1CC[C@@H](CC(=O)Nc3cn(C)nc3C)O[C@@H]1CO2 ?
TcdB GH inh: -1; BioA inh: 6

Results for CN1C(=O)c2cc(NC(=O)c3cccc(F)c3)ccc2OC[C@H]2O[C@H](CC(=O)NCC3CCCCC3)CC[C@@H]21 ?
TcdB GH inh: 11*; BioA inh: 1

How did CC(N)C(=O)NC(C(=O)N1CCCC1C(=O)NC(c1ccccc1)c1ccccc1)C(C)C (stereo not given) do in these assays?
FadD28 binding: 0; Vc quorum ag: 0; TcdB GH inh: 11*; Y pestis TopoI: -4; BioA inh: 0

What do the screens show for `COc1ccc2sc3cccc(NCCN(C)C)c3c(=O)c2c1`?
FadD28 binding: 0; TcdB GH inh: 2

How did C[C@H](CO)N1C[C@H](C)[C@H](CN(C)Cc2ccccc2F)Oc2cc(C3=CCCCC3)ccc2S1(=O)=O do in these assays?
TcdB GH inh: 1; BioA inh: -2

What do the screens show for `CNC(=O)C[C@@H]1CC[C@@H]2[C@@H](COc3ccc(NC(=O)c4cccc(OC)c4)cc3C(=O)N2C)O1`?
TcdB GH inh: -6; BioA inh: 14

Results for Cn1cc(C(=O)C(=O)NC2CCCCC2)c2ccccc21 ?
FadD28 binding: 1; Vc quorum ag: 80*; TcdB GH inh: 2; Y pestis TopoI: 18; BioA inh: -1

Results for CN(C)c1ccc(C(=O)OCc2cc(=O)n3ccsc3n2)cc1 ?
FadD28 binding: -3; TcdB GH inh: 1; Y pestis TopoI: 0

What do the screens show for `Cn1cc(C2CC(c3ccccc3)=NN2C(=O)c2ccccc2)c2ccccc21` (stereo not given)?
FadD28 binding: -3; Vc quorum ag: -1; Y pestis TopoI: 19; BioA inh: -1

How did CN1C(=O)c2cc(NC(=O)c3ccc(Cl)cc3)ccc2OC[C@@H]2O[C@H](CC(=O)O)CC[C@@H]21 do in these assays?
BioA inh: 0

Results for Cc1c2cc(O)c(=O)cc-2oc2cc(O)c(O)cc12 ?
FadD28 binding: 12*; Vc quorum ag: 0; TcdB GH inh: -18; Y pestis TopoI: -17; BioA inh: -66

Bioassay records as filed in PubChem BioAssay.
